In PubChem BioAssay AID1159580 (chemical genetic matrix, 2015):
Several values for one entry are separate records, joined by “and”; a condition that tells them apart may be missing. Equal values may be shown once. Out of some 5,500 compounds screened, about 2,000 (36%) were called active. Roughly 18% stayed inconclusive and do not appear here. Rule as the data show it: active = normalized growth mostly below about 0.91 (no sharp cut-off); inconclusive = no clear call, values can overlap the other calls; inactive = mostly above about 0.92. Some of the results follow. More than one record can exist for a structure, and the calls need not agree.

Experiment: chemical genetic growth profiling, strain panel (AID 1159580);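 also: tested at 20 µM; growth read once vehicle control cultures reached saturation at 30 °C; 1 = growth at the plate median or of vehicle wells; lower values mean less growth of the strain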
Conditions: S. cerevisiae deletion strains, growth OD

Measured: normalized growth

O=C(O)c1ccccc1Nc1cccc(C(F)(F)F)c1
inactive: locus YBR023C, strain chs3, stronger effect = lower value 0.924 | locus YBR229C, strain ROT2, stronger effect = lower value 0.983 | locus YCL029C, strain bik1, stronger effect = lower value 0.999 | locus YDL101C, strain DUN1, stronger effect = lower value 0.972 | locus YDL185W, strain tfp1, stronger effect = lower value 0.979 | locus YDL192W, strain arf1, stronger effect = lower value 0.974 | locus YDR101C, strain arx1, stronger effect = lower value 0.984 | locus YDR150W, strain NUM1, stronger effect = lower value 0.996 | locus YDR162C, strain NBP2, stronger effect = lower value 0.852 | locus YDR195W, strain ref2 0.998 | locus YDR318W, strain mcm21, stronger effect = lower value 0.959 | locus YDR388W, stronger effect = lower value 0.975 | locus YEL061C, strain CIN8, stronger effect = lower value 0.952 | locus YER110C, stronger effect = lower value 1.01 | locus YGL078C, strain dbp3, stronger effect = lower value 0.979 | locus YGL086W, strain mad1, stronger effect = lower value 0.96 | locus YGL248W, strain PDE1, stronger effect = lower value 0.92 | locus YGR135W, strain pre9, stronger effect = lower value 0.895 | locus YHR013C, strain ard1, stronger effect = lower value 0.988 | locus YHR079C, strain IRE1 (second series), stronger effect = lower value 0.988 | locus YHR094C, strain hxt1, stronger effect = lower value 1 | locus YHR200W, strain rpn10, stronger effect = lower value 0.95 | locus YIL073C, strain SPO22, stronger effect = lower value 0.858 | locus YIL125W, strain kgd1, stronger effect = lower value 0.981 | locus YIR030C, strain dcg1, stronger effect = lower value 0.965 | locus YJL134W, strain LCB3, stronger effect = lower value 0.994 | locus YJL168C, strain set2, stronger effect = lower value 0.99 | locus YJL187C, strain SWE1 (second series), stronger effect = lower value 0.941 | locus YJR075W, strain HOC1, stronger effect = lower value 0.93 | locus YKL009W, strain mrt4, stronger effect = lower value 0.896 | locus YKL068W, stronger effect = lower value 0.99 | locus YKL085W, strain MDH1 (second series), stronger effect = lower value 0.957 | locus YKL085W, strain MDH1, stronger effect = lower value 0.957 | locus YKL190W, strain CNB1, stronger effect = lower value 0.962 | locus YLR039C, strain RIC1, stronger effect = lower value 0.808 | locus YLR058C, strain SHM2, stronger effect = lower value 0.951 | locus YLR102C, strain apc9, stronger effect = lower value 0.982 | locus YLR262C, strain YPT6, stronger effect = lower value 0.821 | locus YLR268W, strain sec22, stronger effect = lower value 0.914 | locus YLR357W, strain rsc2, stronger effect = lower value 0.873 | locus YLR371W, strain rom2, stronger effect = lower value 0.987 | locus YML016C, strain PPZ1, stronger effect = lower value 0.991 | locus YML032C, strain rad52, stronger effect = lower value 0.933 | locus YML124C, strain tub3, stronger effect = lower value 0.97 | locus YMR078C, strain ctf18, stronger effect = lower value 0.98 | locus YMR223W, strain ubp8, stronger effect = lower value 0.945 | locus YMR307W, strain GAS1, stronger effect = lower value 0.842 | locus YNL067W, strain RPL9B, stronger effect = lower value 0.967 | locus YNL128W, strain TEP1, stronger effect = lower value 1.01 | locus YNL153C, strain GIM3, stronger effect = lower value 0.937 | locus YNL248C, strain rpa49, stronger effect = lower value 0.921 | locus YNL250W, strain rad50, stronger effect = lower value 0.994 | locus YNL271C, strain bni1, stronger effect = lower value 0.982 | locus YNL298W, strain CLA4, stronger effect = lower value 0.928 | locus YNR052C, strain pop2, stronger effect = lower value 0.993 | locus YOL012C, strain htz1 0.909 | locus YOL147C, strain pex11, stronger effect = lower value 0.975 | locus YOR061W, strain CKA2, stronger effect = lower value 0.947 | locus YOR069W, strain VPS5, stronger effect = lower value 0.991 | locus YOR136W, strain idh2, stronger effect = lower value 0.983 | locus YOR144C, strain elg1, stronger effect = lower value 0.978 | locus YOR316C, strain cot1, stronger effect = lower value 0.988 | locus YPL106C, strain sse1, stronger effect = lower value 0.968 | locus YPR119W, strain clb2, stronger effect = lower value 0.988 | locus YPR141C, strain kar3, stronger effect = lower value 0.99 | locus YPR163C, strain tif3, stronger effect = lower value 0.952 | locus YPR167C, strain met16, stronger effect = lower value 0.944 | strain wtn01, stronger effect = lower value 0.954
active: locus YAL013W, strain DEP1, stronger effect = lower value 0.857 | locus YAL021C, strain ccr4, stronger effect = lower value 0.847 | locus YAL026C, strain drs2, stronger effect = lower value 0.837 | locus YAL030W, strain snc1, stronger effect = lower value 0.817 | locus YBL061C, strain skt5, stronger effect = lower value 0.845 | locus YBR009C, strain hhf1, stronger effect = lower value 0.848 | locus YBR021W, strain FUR4, stronger effect = lower value 0.764 | locus YBR171W, strain sec66, stronger effect = lower value 0.69 | locus YBR231C, strain swc5, stronger effect = lower value 0.827 | locus YBR279W, strain paf1, stronger effect = lower value 0.859 | locus YCL011C, strain gbp2, stronger effect = lower value 0.86 | locus YCL016C, strain dcc1, stronger effect = lower value 0.87 | locus YCL069W, strain vba3, stronger effect = lower value 0.834 | locus YCR088W, strain abp1, stronger effect = lower value 0.793 | locus YDL005C, strain med2, stronger effect = lower value 0.882 | locus YDL035C, strain GPR1, stronger effect = lower value 0.844 | locus YDL040C, strain nat1, stronger effect = lower value 0.852 | locus YDL074C, strain BRE1, stronger effect = lower value 0.768 | locus YDR001C, strain nth1, stronger effect = lower value 0.805 | locus YDR069C, strain doa4, stronger effect = lower value 0.896 | locus YDR137W, strain rgp1, stronger effect = lower value 0.623 | locus YDR159W, strain sac3, stronger effect = lower value 0.661 | locus YDR297W, strain sur2, stronger effect = lower value 0.849 | locus YDR334W, strain swr1, stronger effect = lower value 0.788 | locus YDR335W, strain msn5, stronger effect = lower value 0.849 | locus YDR392W, strain spt3, stronger effect = lower value 0.721 | locus YDR502C, strain sam2, stronger effect = lower value 0.915 | locus YEL003W, strain gim4, stronger effect = lower value 0.842 | locus YEL037C, strain rad23, stronger effect = lower value 0.831 | locus YEL061C, strain CIN8 (second series), stronger effect = lower value 0.815 | locus YER015W, strain faa2, stronger effect = lower value 0.869 | locus YER016W, strain bim1, stronger effect = lower value 0.837 | locus YER111C, strain swi4, stronger effect = lower value 0.829 | locus YER155C, strain BEM2 (second series), stronger effect = lower value 0.763 | locus YER155C, strain BEM2, stronger effect = lower value 0.914 | locus YER167W, strain BCK2, stronger effect = lower value 0.833 | locus YFR010W, strain ubp6, stronger effect = lower value 0.858 | locus YGL167C, strain pmr1, stronger effect = lower value 0.751 | locus YGL173C, strain kem1, stronger effect = lower value 0.843 | locus YGL227W, strain vid30, stronger effect = lower value 0.812 | locus YGL240W, strain doc1, stronger effect = lower value 0.853 | locus YGL253W, strain hxk2, stronger effect = lower value 0.811 | locus YGR229C, strain SMI1, stronger effect = lower value 0.727 | locus YGR252W, strain gcn5, stronger effect = lower value 0.645 | locus YHR027C, strain rpn1, stronger effect = lower value 0.862 | locus YHR079C, strain IRE1, stronger effect = lower value 0.126 | locus YHR129C, strain ARP1, stronger effect = lower value 0.918 | locus YHR142W, strain chs7, stronger effect = lower value 0.775 | locus YIL066C, strain RNR3, stronger effect = lower value 0.824 | locus YJL092W, strain hpr5, stronger effect = lower value 0.801 | locus YJL095W, strain BCK1 (second series), stronger effect = lower value 0.848 | locus YJL115W, strain asf1, stronger effect = lower value 0.843 | locus YJL129C, strain trk1, stronger effect = lower value 0.565 | locus YJL154C, strain vps35, stronger effect = lower value 0.792 | locus YJL164C, strain tpk1, stronger effect = lower value 0.873 | locus YJL166W, strain qcr8, stronger effect = lower value 0.853 | locus YJL187C, strain SWE1, stronger effect = lower value 0.833 | locus YJR043C, strain POL32, stronger effect = lower value 0.775 | locus YJR066W, strain TOR1, stronger effect = lower value 0.00921 | locus YKL160W, strain elf1, stronger effect = lower value 0.835 | locus YKR001C, strain vps1, stronger effect = lower value 0.85 | locus YKR026C, strain gcn3, stronger effect = lower value 0.79 | locus YKR091W, strain srl3, stronger effect = lower value 0.826 | locus YLL001W, strain dnm1, stronger effect = lower value 0.833 | locus YLL026W, stronger effect = lower value 0.829 | locus YLL041C, strain sdh2, stronger effect = lower value 0.803 | locus YLR027C, strain aat2, stronger effect = lower value 0.865 | locus YLR113W, strain HOG1, stronger effect = lower value 0.137 | locus YLR221C, strain rsa3, stronger effect = lower value 0.838 | locus YLR258W, strain gsy2, stronger effect = lower value 0.83 | locus YLR262C, strain YPT6 (second series), stronger effect = lower value 0.634 | locus YLR320W, strain mms22, stronger effect = lower value 0.833 | locus YLR330W, strain CHS5, stronger effect = lower value 0.883 | locus YLR342W, strain FKS1 (second series), stronger effect = lower value 0.713 | locus YLR342W, strain FKS1, stronger effect = lower value 0.831 | locus YLR370C, strain arc18, stronger effect = lower value 0.808 | locus YLR384C, strain iki3, stronger effect = lower value 0.818 | locus YLR418C, strain cdc73, stronger effect = lower value 0.729 | locus YML120C, strain ndi1, stronger effect = lower value 0.842 | locus YMR058W, strain fet3, stronger effect = lower value 0.824 | locus YMR125W, strain sto1, stronger effect = lower value 0.835 | locus YMR129W, stronger effect = lower value 0.812 | locus YMR205C, strain PFK2, stronger effect = lower value 0.81 | locus YMR231W, strain pep5, stronger effect = lower value 0.817 | locus YNL071W, strain lat1, stronger effect = lower value 0.849 | locus YNL183C, strain NPR1, stronger effect = lower value 0.0159 | locus YNL209W, strain ssb2, stronger effect = lower value 0.862 | locus YNL233W, strain BNI4, stronger effect = lower value 0.852 | locus YNL307C, strain MCK1, stronger effect = lower value 0.695 | locus YNL322C, strain KRE1 (second series), stronger effect = lower value 0.801 | locus YNR049C, strain mso1, stronger effect = lower value 0.813 | locus YOR001W, strain rrp6, stronger effect = lower value 0.872 | locus YOR070C, strain gyp1, stronger effect = lower value 0.848 | locus YOR080W, strain dia2, stronger effect = lower value 0.847 | locus YOR083W, strain WHI5, stronger effect = lower value 0.834 | locus YOR106W, strain vam3, stronger effect = lower value 0.821 | locus YOR184W, strain ser1, stronger effect = lower value 0.819 | locus YOR231W, strain MKK1, stronger effect = lower value 0.105 | locus YOR265W, strain rbl2, stronger effect = lower value 0.843 | locus YOR270C, strain vph1, stronger effect = lower value 0.674 | locus YOR290C, strain snf2, stronger effect = lower value 0.852 | locus YPL051W, strain arl3, stronger effect = lower value 0.831 | locus YPL078C, strain atp4, stronger effect = lower value 0.807 | locus YPL240C, strain hsp82, stronger effect = lower value 0.836 | locus YPL256C, strain CLN2, stronger effect = lower value 0.116
0.119 (active) and 0.83 (inactive): locus YJL095W, strain BCK1, stronger effect = lower value
0.134 (active) and 0.985 (inactive): locus YHR030C, strain SLT2, stronger effect = lower value
